# Measured values: PubChem BioAssay (NCI)
# About 83,000 compounds went through this panel and 20% of them were active in at least one assay; those are over-represented in the sample as a whole.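 Single-dose data. Exposure time 48 hours. Values below 10 considered active.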 Unmarked numbers belong to inactive results. Calls of active or inactive are those of the source.
# What was measured:
# Assay in all cases: NCI-60 one-dose screen, 48 h (100 = growth as untreated, 0 = no growth, -100 = all killed)
# Conditions in all cases: 10 µM unless noted
# [1] = tested on: DU-145 prostate
# [2] = tested on: K-562 leukemia
# [3] = tested on: MALME-3M melanoma
# [4] = tested on: MDA-MB-231 breast
# [5] = tested on: RXF 393 renal
# [6] = tested on: SF-268 CNS
# [7] = tested on: SF-295 CNS
# [8] = tested on: SF-539 CNS
# [9] = tested on: UACC-257 melanoma
# [10] = tested on: M14 melanoma
Compound,growth [1],growth [2],growth [3],growth [4],growth [5],growth [6],growth [7],growth [8],growth [9],growth [10]
O=C(Nc1ccc(F)cc1F)c1cc(F)ccc1O,21.9%,9.5% (active),-25.7% (active),10.8%,2.57% (active),15.8%,6.99% (active),17.1%,-8.33% (active),25.6%
COc1ccc(C(=O)C(C)C)c2ccccc12,104%,92.7%,115%,104%,109%,102%,103%,103%,128%,104%
CC(C)OC(=O)Nc1ccc(-c2nc(-c3cccc(OCCN4CCOCC4)c3)c(-c3ccnc(Br)c3)[nH]2)cc1,63.8%,0.869% (active),-5.36% (active),39.3%,-42.9% (active),52.2%,-65.2% (active),-0.0542% (active),33.5%,30.5%
N#Cc1c(-c2ccccc2)nc(SCC(=O)Nc2nc(-c3ccc(Cl)cc3)cs2)[nH]c1=O,113%,94.2%,129%,120%,110%,103%,98.2%,100%,97.4%,93.7%
O=c1c2cc(F)ccc2sc2c(NCCN3CCOCC3)nc3ccccc3c12,68.4%,0.338% (active),92%,25.9%,72.9%,68.7%,89.4%,74.7%,98.2%,46.5%
CCCCCCCCCCCCCCCCCCOc1ccccc1CC(=O)OCC[N+](CC)(CC)CC,33.9%,6.67% (active),-8.97% (active),-17.3% (active),-16.9% (active),23.8%,27.9%,18.5%,48.1%,26.8%
Cc1cc2nc3ccc(N=Nc4ccc(N(C)C)cc4)cc3n(-c3ccccc3)c-2cc1=N,-98.2% (active),17.9%,-92.7% (active),-27.9% (active),-87.8% (active),-78.1% (active),-89.4% (active),-89.4% (active),-95.7% (active),-78.4% (active)
Cc1cc(N2CCCC2)nc(N(CCCNc2ccnc3cc(Cl)ccc23)Cc2ccccn2)n1,62.7%,11.3%,39.4%,45.2%,25.8%,62.5%,66%,9.89% (active),49.4%,-15.9% (active)
CS(=O)(=O)N(c1cc(-c2ccc3ncnc(Nc4ccc(F)c(Cl)c4)c3c2)cnc1Cl)S(C)(=O)=O,47.3%,50.5%,9.57% (active),44.3%,-6.35% (active),32.3%,34%,39.9%,38.8%,43.6%
COc1c(C2CC(=O)Nc3c2c(C)nn3-c2nc3ccccc3[nH]2)cc2c(c1OC)OCO2 (stereo not given),80.2%,15.1%,86.5%,68.4%,27.1%,62.1%,19.8%,59.8%,67.1%,33.3%
C=C1C(=O)O[C@H]2[C@H]1CC/C(COC(=O)C(C)c1ccc(CC(C)C)cc1)=C\CC[C@@]1(C)O[C@@H]21 (stereo not given in full),47.2%,-4.97% (active),-25.6% (active),-58% (active),-50.1% (active),33.8%,83.1%,22.1%,47.9%,16.1%
COc1ccc(-c2cnc3ccccc3n2)cc1,106%,97.5%,103%,92.7%,108%,94.6%,98.8%,90.6%,104%,100%
Cc1ccc(-c2cnc3sc(C(=O)NCCc4ccccc4)c(C)n23)cc1,99.1%,93.9%,95.5%,79.1%,99.1%,86.7%,104%,96.6%,120%,91.9%
